Shown are actives, neighbours in structure and some others; about 2.8% of the full set was active somewhere.
Pol iota inh = qHTS for Inhibitors of Polymerase Iota; DNA polymerase iota (Homo sapiens), Q9UNA4; Pol iota fluorescent replication assay, 10 min; Potency, µM (top dose mostly 115 µM), for the others: at the highest dose activity, negative = inhibition, actives largely listed as inhibitors; 1% of 390,000 active; further: potency means the concentration at half of the fitted maximal effect
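Pol iota at 10 nM preincubated 15 min with compounds at room temperature; reaction started with fluorescent substrate, 50 nM final. Fluorescence read kinetically at 0 and 10 min; buffer-only wells as negative control.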
WRN helicase inh = qHTS for Inhibitors of WRN Helicase; Bifunctional 3'-5' exonuclease/ATP-dependent helicase WRN (Homo sapiens), Q14191; WRN helicase unwinding, fluorescent forked duplex, kinetic; Potency, µM (series often up to 114 µM), inactives show at the top dose activity change, negative = inhibition, most hits filed as inhibitors; 0.46% of 360,000 active; AID 651768, 2012; further: potency means the concentration at half of the fitted maximal effect; on the % scale 0 is the no-effect control and ±100 the full control effect; nearly all actives have a fitted effect of over 55% in size
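Kinetic red-fluorescence monitoring (525/598 nm) tracks WRN helicase activity after 100 nM fluorophore-quencher forked duplex and 2 mM ATP are added to 20 nM enzyme pretreated 15 min at room temperature with compound.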
Pol beta inh = qHTS Assay for Inhibitors of DNA Polymerase Beta. 1.3% of 340,000 active. Potency, µM (top dose mostly 114 µM), for inactives: top-dose activity change, negative = inhibition, usual class: inhibitors. P06746. AID 485314, 2010. Pol beta primer extension/strand displacement, fluorescence kinetic; further: potency means the concentration at half of the fitted maximal effect; on the % scale 0 is the no-effect control and ±100 the full control effect
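Values derive from four-parameter Hill fits of normalized kinetic data: reads at 0 and 10 min following addition of 50 nM substrate to 10 nM Pol beta preincubated 15 min with compound.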
POLK inh = qHTS for Inhibitors of Polymerase Kappa; 0.53% of 400,000 active; DNA polymerase kappa (Homo sapiens), Q9UBT6; Potency, µM (top dose mostly 107 µM), inactives show at the highest dose activity, negative = inhibition, hits mostly inhibitors; purified Pol kappa, fluorescent DNA synthesis assay, 10 min; further: potency means the concentration at half of the fitted maximal effect; on the % scale 0 is the no-effect control and ±100 the full control effect
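10 nM Pol kappa was preincubated with compounds for 15 min at room temperature. Reaction started with 50 nM (final) substrate. Fluorescence read kinetically at 0 and 10 min.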
PI5P4Ka inh = qHTS for Inhibitors of phosphatidylinositol 5-phosphate 4-kinase (PI5P4K); Phosphatidylinositol 5-phosphate 4-kinase type-2 alpha (Homo sapiens), P48426; PI5P4Kalpha enzyme, ADP-Glo luminescence, 60 min; stronger effect = lower value; max response, %; 1.2% of 330,000 active; active means max response of -50% or lower; inconclusive means between -30% and -50%; inactive means -30% or higher; further: value at the top dose of about 77 µM; on the % scale 0 is the no-effect control and ±100 the full control effect
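ADP-Glo luminescence end-point after a 60 min room-temperature kinase reaction. PI5P4Kalpha and substrate in HEPES pH 7.4 buffer with EGTA, 0.1% CHAPS and 5% DMSO; ATP at 5 microM final.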
Pol eta inh = qHTS for Inhibitors of Polymerase Eta. 1.2% of 390,000 active. Potency, µM (titrated, usually from 114 µM), for the others: top-dose activity change, negative = inhibition, actives largely listed as inhibitors. recombinant Pol eta, fluorescent DNA replication assay; further: potency means the concentration at half of the fitted maximal effect; on the % scale 0 is the no-effect control and ±100 the full control effect
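Fluorescent replication assay: 50 nM final substrate added after a 15 min room-temperature compound preincubation with 10 nM enzyme. Signal taken at 0 min and again at 10 min.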
ADP-Glo counter = qHTS for Inhibitors of PI5P4K: ADP-Glo counter assay | 1,100 tested, under 10 active | Potency, µM (top dose mostly 76.9 µM), for the others: top-dose activity change, negative = inhibition, hits mostly inhibitors | ADP-Glo detection counter-screen, luciferase luminescence, no enzyme | shares compounds with PI5P4Ka inh | AID 743285, 2014
Numbers without * were called inactive; [ ] = dose if it differs, or a comment. Unless noted, the call rests on the fitted dose curve; in most records, active means well fitted curve in the direction sought with a large enough effect; inconclusive means small, poorly fitted or top-dose-only effect, or another doubt; inactive means no such curve, though single readings can be large; an effect the other way counts as inactive or inconclusive.

How did O=C(Nc1nnc(SCc2ccc(Cl)cc2)s1)c1ccco1 do in these assays?
Pol iota inh: inconclusive; WRN helicase inh: -4%; Pol beta inh: 17%; POLK inh: -1%; PI5P4Ka inh: -57*; Pol eta inh: -10%; ADP-Glo counter: 4%

How did O=C(CSc1nc2[nH]c(=O)cc(O)c2s1)Nc1ccc(Cl)c(C(F)(F)F)c1 do in these assays?
Pol iota inh: 17%; WRN helicase inh: -5%; POLK inh: 3%; PI5P4Ka inh: -54*; Pol eta inh: -19%; ADP-Glo counter: 2%

What do the screens show for `COc1ccc(NC(=O)N(CCC(C)C)C(C)c2cccs2)c(OC)c1` (stereo unspecified)?
Pol iota inh: 2%; Pol beta inh: -8%; POLK inh: 3%[60.1 µM]; Pol eta inh: -7%

Results for Nc1nc(N)c2cc(Sc3ccc4ccccc4c3)ccc2n1 ?
Pol iota inh: 18%; WRN helicase inh: 0%; Pol beta inh: -1%; POLK inh: 6%; PI5P4Ka inh: -51*; Pol eta inh: 15%; ADP-Glo counter: 0%

How did Cc1cc(NC(=O)CN2CCN(C)CC2)no1 do in these assays?
Pol iota inh: 16%; WRN helicase inh: 5%; Pol beta inh: 7%; POLK inh: -2%; PI5P4Ka inh: -51*; Pol eta inh: -8%; ADP-Glo counter: 3%

What do the screens show for `O=C(/C=C/c1ccco1)Nc1cccnc1`?
Pol iota inh: 38%; WRN helicase inh: 4%; Pol beta inh: 3%; POLK inh: -26%; PI5P4Ka inh: -5; Pol eta inh: -3%

How did CCCCc1nnc(NC(=O)CC(=O)Nc2ccccc2C(=O)O)s1 do in these assays?
Pol iota inh: -2%; WRN helicase inh: -12%; Pol beta inh: 13%; POLK inh: -23%; PI5P4Ka inh: -61*; Pol eta inh: -7%; ADP-Glo counter: -9%

What do the screens show for `CSCCOC(=O)c1[nH]c2c(c1C)C(=O)CC(c1ccco1)C2` (stereo unspecified)?
Pol iota inh: inconclusive; WRN helicase inh: 56µM*; Pol beta inh: 7.9µM*; POLK inh: 32µM*; PI5P4Ka inh: -66*; Pol eta inh: 18µM*; ADP-Glo counter: 5%

Results for C[N+]1(CC(=O)c2ccc(Oc3ccc(C(=O)C[N+]4(C)CCOCC4)cc3)cc2)CCOCC1 ?
Pol iota inh: inconclusive; POLK inh: -23%

How did CCc1nc2ccc(C(=O)N(CC)CCN(C)C)cn2c1N(CC)C(=O)NCCc1ccccc1 do in these assays?
WRN helicase inh: -3%; PI5P4Ka inh: 2

What do the screens show for `CCOC(=O)C1(C)CCCN(C(=O)c2ccccc2C(F)(F)F)C1` (stereo unspecified)?
WRN helicase inh: 1%; PI5P4Ka inh: -79*; ADP-Glo counter: -5%

Results for CCc1ccc(C=C2SC(=S)N(CCCC(=O)Nc3ccc(C(=O)O)cc3)C2=O)cc1 ?
WRN helicase inh: -21%; PI5P4Ka inh: 6

What do the screens show for `Clc1ccc(CN2CCC(CNc3ncnc4onc(-c5ccc(Cl)cc5)c34)CC2)cc1`?
Pol iota inh: 23%; Pol beta inh: 23%; POLK inh: -4%; Pol eta inh: -23%

Results for Cc1ccc(C2Nc3ccc4ccccc4c3C3=C2C(=O)CC(C)(C)C3)o1 (stereo unspecified) ?
Pol iota inh: 25%; WRN helicase inh: -7%; Pol beta inh: -15%; POLK inh: -11%; Pol eta inh: -12%

How did CC(NC(=O)COC(=O)C1CCCCC1)c1ccccc1 (stereo unspecified) do in these assays?
Pol iota inh: 9%; WRN helicase inh: -16%; POLK inh: -8%; PI5P4Ka inh: 0; Pol eta inh: -15%

What do the screens show for `Cc1ccc2c(C(=O)CNC3=NCCS3)c(C)[nH]c2c1`?
Pol iota inh: -10%; POLK inh: -1%

Results for CCn1c(=O)[nH]c(=O)c2c(N)c(C(=O)c3cc(F)ccc3F)sc21 ?
Pol iota inh: 22%; WRN helicase inh: -8%; Pol beta inh: -13%; POLK inh: -3%; PI5P4Ka inh: -64*; Pol eta inh: -2%; ADP-Glo counter: -8%

How did CCN(CC)C(=O)CSc1nc2ccc(NC(=O)CSc3nnc(N)s3)cc2s1 do in these assays?
Pol iota inh: 13µM*; WRN helicase inh: -19%[57.1 µM]; Pol beta inh: 32µM*; POLK inh: inconclusive; PI5P4Ka inh: -57*; Pol eta inh: 11µM*; ADP-Glo counter: -3%

Results for O=C(C[n+]1ccccc1)N/N=C/c1ccc(Br)cc1 ?
Pol iota inh: 36%; WRN helicase inh: -3%; POLK inh: -23%; PI5P4Ka inh: 3; Pol eta inh: -1%

Results for COc1ccc(N(Cc2nnc3n2CCCCC3)C(=O)Nc2ccc(Cl)cc2)cc1Cl ?
Pol iota inh: 23%; Pol beta inh: 32%; POLK inh: -5%[60.1 µM]; Pol eta inh: -15%

What do the screens show for `O=C(O)c1ccc(N=NN2CCCCCC2)cc1`?
Pol iota inh: 20%; WRN helicase inh: 4%; Pol beta inh: 3%; POLK inh: -7%; PI5P4Ka inh: -8; Pol eta inh: 1%

How did COc1ccc(NC(=O)CSc2nnc(-c3ccco3)c(-c3ccco3)n2)cc1OC do in these assays?
Pol iota inh: inconclusive; WRN helicase inh: -27%; Pol beta inh: -20%; POLK inh: inconclusive; PI5P4Ka inh: -52*; Pol eta inh: 50µM*; ADP-Glo counter: -1%

How did CCOC(=O)c1ccc(N2N=C(C)/C(=C/C=C/c3ccco3)C2=O)cc1 do in these assays?
Pol iota inh: inconclusive; WRN helicase inh: -2%; Pol beta inh: inconclusive; POLK inh: -25%; PI5P4Ka inh: -11; Pol eta inh: -14%

What do the screens show for `COc1ccccc1C(=O)Nc1ccc(C(=O)Nc2ccccc2C(=O)O)cc1`?
Pol iota inh: -12%; WRN helicase inh: -23%; Pol beta inh: 0%; POLK inh: -19%; PI5P4Ka inh: -80*; Pol eta inh: -18%; ADP-Glo counter: 1%
